From PubChem BioAssay (Tox21) come the findings set out here.

Where “and” joins values, the source holds several entries; their conditions need not be identical. Identical values can stand only once. Inconclusive results are not listed. More than one record can exist for a structure, and the calls need not agree. Calls of active or inactive are those of the source. Unless noted, the call rests on the fitted dose curve; in most records, active means well fitted curve in the direction sought with a large enough effect in the repeat runs; inconclusive means weak or mixed curves; inactive means no such curve, though single readings can be large; an effect the other way counts as inactive or inconclusive.

Test [1] in a line: qHTS assay to identify small molecule antagonists of the estrogen receptor alpha (ER-alpha) signaling pathway using the BG1 cell line in the presence of 0.1 nM 17-beta-estradiol - cell viability counter screen (AID 1259241). Further: nearly all actives have a fitted effect of over 40% in size. Summed up:
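Estradiol-stimulated (0.1 nM) VM7Luc4E2 cells exposed to compounds 22 hr; viability measured by fluorescence of cleaved CellTiter-Fluor substrate after 30 min.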

The nature of test [2]: qHTS assay to identify small molecule antagonists of the androgen receptor (AR) signaling pathway using the MDA cell line in the presence of 0.5 nM R1881 - cell viability counter screen (AID 1259242). Further: nearly all actives have a fitted effect of over 45% in size. Summed up: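 qHTS format. MDA-kb2 (MMTV-luc, AR/GR responsive) + cpd + 0.5 nM R1881 final, 16 hr 37C/0% CO2 → CellTiter-Fluor 30 min → fluorescence intensity.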
The nature of test [3]: qHTS assay to identify small molecule HDAC inhibitors (AID 1259364). Further: potency means the concentration at half of the fitted maximal effect.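 Further: wild-type HCT-116 cells with endogenous class I/II HDAC activity; nearly all actives have a fitted effect of over 45% in size.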 Summed up:
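Quantitative high-throughput format: overnight-seeded HCT-116 cells got compounds for 2 hr at 37C; HDAC-Glo I/II reagent added, 30 min RT, luminescence measured.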

The nature of test [4]: qHTS assay to identify small molecule HDAC inhibitors - cell viability counter screen (AID 1259365). Further: series mostly up to about 92 µM; nearly all actives have a fitted effect of over 50% in size. In short, it runs like this:
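After overnight seeding at 1,500 cells per well, wild-type HCT-116 cultures took up compounds in DMSO for 2hr at 37 C. Viable cell content came from luminescence with CellTiter-Glo.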

Test [5] can be described thus: qHTS assay to identify small molecule agonists of the sonic hedgehog signaling (Shh) pathway - cell viability counter screen (AID 1259366). Further: nearly all actives have a fitted effect of over 50% in size. Further: potency means the concentration at half of the fitted maximal effect. In short, it runs like this:
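Same-well cytotoxicity read. Gli1-Luc reporter 3T3 cells; compounds 24hr, 37C/5% CO2; CellTiter-Fluor fluorescence.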

The nature of test [6]: qHTS assay to identify small molecule antagonists of the sonic hedgehog signaling (Shh) pathway - cell viability counter screen (AID 1259367). Further: nearly all actives have a fitted effect of over 55% in size. Further: potency means the concentration at half of the fitted maximal effect. In short, it runs like this: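 Conditioned medium drove Shh signaling in 3T3 Gli1-Luc cells exposed to compounds at 37C and 5% CO2. Viability was determined from CellTiter-Fluor fluorescence, with reagent incubated 1 hr after 23 hr of treatment.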

Test [7] in a line: qHTS assay to identify small molecule agonists of the sonic hedgehog signaling (Shh) pathway (AID 1259368; calls by dose curve;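 further: NIH/3T3-derived 3T3Gli1-Luc cells carrying a stable Gli1-driven firefly luciferase reporter; series mostly up to about 92 µM; nearly all actives have a fitted effect of over 15% in size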). In short, it runs like this:
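Quantitative high-throughput format using a Gli1-driven firefly luciferase reporter line derived from NIH/3T3 cells. After a 24 hr compound treatment at 37 C and 5% CO2, luminescence reported Gli1 response element activity.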

Test [8] is described as follows: qHTS assay to identify small molecule antagonists of the sonic hedgehog signaling (Shh) pathway (AID 1259369; calls by dose curve; further: nearly all actives have a fitted effect of over 45% in size; further: potency means the concentration at half of the fitted maximal effect). In short, it runs like this: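 Stable Gli1-Luc reporter NIH/3T3 clone; quantitative HTS in stimulated mode with conditioned medium. Luminescence measured after 24hr compound treatment at 37 C.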
Test [9] deals with Estrogen receptor beta (Homo sapiens) (UniProt Q92731). Nature of the test: qHTS assay to identify small molecule agonists of the estrogen receptor beta (ER-beta) signaling pathway (AID 1259377; active means well fitted activation curve with a large enough effect in the signal ratio in the repeat runs, not every such curve was filed as active; the % refers to the signal ratio). Summed up:
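Read-out: beta-lactamase FRET fluorescence. Cell line: ER-beta-UAS-bla HEK293T in 2% charcoal-stripped FBS. Exposure: 16 hr at 37C. Substrate step: 2 h at room temperature.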

Test [10] in a line: qHTS assay to identify small molecule agonists of the androgen receptor (AR) signaling pathway in the presence of an antagonist - cell viability counter screen (AID 1259379).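 Further: MDA-kb2 human breast cancer cells carrying an MMTV luciferase reporter; series mostly up to about 92 µM; nearly all actives have a fitted effect of over 25% in size.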 Summed up:
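Nilutamide-containing (3.0uM final) MDA-kb2 cultures, 3,000 cells/well, were treated with compounds across 15 concentrations. After 16 hr at 37C with no CO2, cell viability was determined by CellTiter-Fluor fluorescence in the luciferase assay wells.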

Test [11] in a line: qHTS assay to identify small molecule antagonists of the estrogen receptor beta (ER-beta) signaling pathway - cell viability counter screen (AID 1259382). Further: series mostly up to about 92 µM; nearly all actives have a fitted effect of over 55% in size. In short, it runs like this:
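Viability is scored by CellTiter-Glo luminescence (30 min, room temperature) in ER-beta-UAS-bla HEK293T wells already read for reporter fluorescence. Compound exposure lasts 16 hr at 37C alongside 1nM 17-beta-estradiol in charcoal-stripped serum medium.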

The nature of test [12]: qHTS assay to identify small molecule agonists or antagonists of the thyroid stimulating hormone receptor (TSHR) signaling pathway - wild type cell line counter screen (AID 1259384; calls by dose curve). Summed up: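 Wild-type HEK293 cells were plated 18 h at 37 C/5% CO2, pin-dosed with compound plus Ro20-1724 medium, held 30 min at room temperature, then given cAMP-d2 and anti-cAMP-cryptate; fluorescence was read after 1 h. Fifteen concentrations, triplicate.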

The target in test [13] is Thyrotropin receptor (Homo sapiens) (UniProt P16473). Nature of the test: qHTS assay to identify small molecule antagonists of the thyroid stimulating hormone receptor (TSHR) signaling pathway (AID 1259385; calls by dose curve; further: nearly all actives have a fitted effect of over 20% in size). In short, it runs like this:
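TSHR-HEK293 cells were plated and held 18 h at 37C/5% CO2, then given compound plus Ro20-1724 and stimulated with TSH at 1.5 ng/mL final. After 30 min at room temperature, cAMP was detected with cAMP-d2/anti-cAMP-cryptate (1 h) by fluorescence.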

The target in test [14] is Estrogen receptor beta (Homo sapiens) (UniProt Q92731). Nature of the test: qHTS assay to identify small molecule antagonists of the estrogen receptor beta (ER-beta) signaling pathway (AID 1259378; active means well fitted inhibition curve with a large enough effect in the signal ratio in the repeat runs, not every such curve was filed as active; the % refers to the signal ratio; further: potency means the concentration at half of the fitted maximal effect). Summed up:
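ER-beta-UAS-bla HEK293T (GripTite) cells in 2% charcoal-stripped FBS medium were preincubated 6 hr at 37C, dosed with compound, then stimulated with 1 nM E2 (final) for 16 hr; beta-lactamase reporter read by B/G FRET fluorescence after 2 hr substrate loading.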

Test [15] can be described thus: qHTS assay to identify small molecule agonists of the estrogen receptor beta (ER-beta) signaling pathway - cell viability counter screen (AID 1259380). Further: nearly all actives have a fitted effect of over 30% in size. Further: potency means the concentration at half of the fitted maximal effect. In short, it runs like this:
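Steps: plate ER-beta-UAS-bla HEK293T cells, rest 6 hr; add compounds in DMSO; incubate 16 hr at 37C, 5% CO2; add FRET substrate 2 hr; add CellTiter-Glo, wait 30 min at room temperature; read luminescence.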

For test [16], the target named is Estrogen receptor (Homo sapiens) (UniProt P03372). Nature of the test: qHTS assay to identify small molecule agonists of the estrogen receptor alpha (ER-alpha) signaling pathway in the presence of an antagonist (AID 1259383; calls by dose curve; further: top concentration of the series differs between compounds; nearly all actives have a fitted effect of over 15% in size). In short, it runs like this: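 Readout was ERE-driven luciferase luminescence in VM7Luc4E2 cells, which express full-length ER-alpha endogenously. Compounds were tested at 15 concentrations for 22hr alongside 10.0nM ICI-182,780 (final concentration).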
Estrogen receptor (Homo sapiens), sequence (P03372 whole entry, looked up): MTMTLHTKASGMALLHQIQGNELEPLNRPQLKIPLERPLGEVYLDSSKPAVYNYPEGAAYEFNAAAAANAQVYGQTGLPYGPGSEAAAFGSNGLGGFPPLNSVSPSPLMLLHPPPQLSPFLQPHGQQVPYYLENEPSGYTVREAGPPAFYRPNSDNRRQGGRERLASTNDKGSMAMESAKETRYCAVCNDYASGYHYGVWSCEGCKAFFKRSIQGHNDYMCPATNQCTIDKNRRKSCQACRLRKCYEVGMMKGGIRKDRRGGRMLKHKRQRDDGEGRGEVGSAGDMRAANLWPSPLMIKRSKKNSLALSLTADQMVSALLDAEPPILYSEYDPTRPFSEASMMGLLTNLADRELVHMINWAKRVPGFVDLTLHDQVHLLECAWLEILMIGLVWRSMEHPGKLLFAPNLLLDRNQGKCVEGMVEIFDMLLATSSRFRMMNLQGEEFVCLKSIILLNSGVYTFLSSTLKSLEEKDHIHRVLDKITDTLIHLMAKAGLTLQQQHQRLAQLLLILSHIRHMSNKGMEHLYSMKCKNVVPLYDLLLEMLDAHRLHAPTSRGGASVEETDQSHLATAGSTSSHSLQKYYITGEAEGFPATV

Test [17] deals with Androgen receptor (Homo sapiens) (UniProt P10275). The test can be described thus: qHTS assay to identify small molecule agonists of the androgen receptor (AR) signaling pathway in the presence of an antagonist (AID 1259381; calls by dose curve; further: nearly all actives have a fitted effect of over 15% in size). In short, it runs like this: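 Reporter-gene luminescence from MDA-kb2 cells exposed 16hr at 37C (0% CO2) to 15-point compound titrations with 3.0uM final nilutamide as AR antagonist.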
Androgen receptor (Homo sapiens), sequence (P10275 whole entry, looked up): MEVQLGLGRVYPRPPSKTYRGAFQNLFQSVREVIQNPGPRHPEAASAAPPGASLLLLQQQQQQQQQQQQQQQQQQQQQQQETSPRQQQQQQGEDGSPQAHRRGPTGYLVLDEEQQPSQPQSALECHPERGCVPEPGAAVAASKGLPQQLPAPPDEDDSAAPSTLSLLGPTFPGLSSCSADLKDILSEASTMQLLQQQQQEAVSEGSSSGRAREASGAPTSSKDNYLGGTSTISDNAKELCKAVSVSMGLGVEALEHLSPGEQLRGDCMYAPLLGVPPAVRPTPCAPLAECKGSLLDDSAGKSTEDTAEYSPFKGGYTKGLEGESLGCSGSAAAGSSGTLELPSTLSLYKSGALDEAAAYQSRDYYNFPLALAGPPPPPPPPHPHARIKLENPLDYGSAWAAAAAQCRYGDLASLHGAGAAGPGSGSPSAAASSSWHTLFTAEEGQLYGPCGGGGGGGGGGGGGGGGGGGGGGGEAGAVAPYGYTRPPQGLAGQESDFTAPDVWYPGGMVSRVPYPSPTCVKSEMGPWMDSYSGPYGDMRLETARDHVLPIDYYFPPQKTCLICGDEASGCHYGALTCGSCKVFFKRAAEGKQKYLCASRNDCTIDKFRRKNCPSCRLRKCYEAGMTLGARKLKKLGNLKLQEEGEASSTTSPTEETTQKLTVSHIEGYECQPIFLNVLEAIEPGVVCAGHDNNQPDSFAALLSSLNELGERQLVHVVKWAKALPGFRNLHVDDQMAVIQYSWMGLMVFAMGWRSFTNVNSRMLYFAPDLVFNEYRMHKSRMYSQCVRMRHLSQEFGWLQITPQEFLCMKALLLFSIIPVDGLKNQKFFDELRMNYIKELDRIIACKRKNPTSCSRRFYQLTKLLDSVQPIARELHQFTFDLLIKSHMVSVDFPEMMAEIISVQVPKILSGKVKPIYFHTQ

Estrogen receptor beta (Homo sapiens), sequence (Q92731 whole entry, looked up): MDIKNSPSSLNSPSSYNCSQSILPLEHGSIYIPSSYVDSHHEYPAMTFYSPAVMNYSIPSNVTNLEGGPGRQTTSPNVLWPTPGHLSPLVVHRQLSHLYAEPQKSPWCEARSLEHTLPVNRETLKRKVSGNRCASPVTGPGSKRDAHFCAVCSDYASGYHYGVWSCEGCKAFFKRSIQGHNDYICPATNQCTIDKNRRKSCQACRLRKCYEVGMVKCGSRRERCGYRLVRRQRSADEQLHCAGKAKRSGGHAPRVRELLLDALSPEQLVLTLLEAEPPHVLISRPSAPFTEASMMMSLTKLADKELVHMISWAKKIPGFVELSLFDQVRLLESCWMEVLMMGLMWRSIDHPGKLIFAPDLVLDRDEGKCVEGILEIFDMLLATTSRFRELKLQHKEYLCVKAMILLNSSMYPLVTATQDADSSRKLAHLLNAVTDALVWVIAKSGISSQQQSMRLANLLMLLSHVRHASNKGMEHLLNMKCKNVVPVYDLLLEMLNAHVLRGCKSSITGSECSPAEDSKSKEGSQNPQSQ
Thyrotropin receptor (Homo sapiens), sequence (P16473 whole entry, looked up): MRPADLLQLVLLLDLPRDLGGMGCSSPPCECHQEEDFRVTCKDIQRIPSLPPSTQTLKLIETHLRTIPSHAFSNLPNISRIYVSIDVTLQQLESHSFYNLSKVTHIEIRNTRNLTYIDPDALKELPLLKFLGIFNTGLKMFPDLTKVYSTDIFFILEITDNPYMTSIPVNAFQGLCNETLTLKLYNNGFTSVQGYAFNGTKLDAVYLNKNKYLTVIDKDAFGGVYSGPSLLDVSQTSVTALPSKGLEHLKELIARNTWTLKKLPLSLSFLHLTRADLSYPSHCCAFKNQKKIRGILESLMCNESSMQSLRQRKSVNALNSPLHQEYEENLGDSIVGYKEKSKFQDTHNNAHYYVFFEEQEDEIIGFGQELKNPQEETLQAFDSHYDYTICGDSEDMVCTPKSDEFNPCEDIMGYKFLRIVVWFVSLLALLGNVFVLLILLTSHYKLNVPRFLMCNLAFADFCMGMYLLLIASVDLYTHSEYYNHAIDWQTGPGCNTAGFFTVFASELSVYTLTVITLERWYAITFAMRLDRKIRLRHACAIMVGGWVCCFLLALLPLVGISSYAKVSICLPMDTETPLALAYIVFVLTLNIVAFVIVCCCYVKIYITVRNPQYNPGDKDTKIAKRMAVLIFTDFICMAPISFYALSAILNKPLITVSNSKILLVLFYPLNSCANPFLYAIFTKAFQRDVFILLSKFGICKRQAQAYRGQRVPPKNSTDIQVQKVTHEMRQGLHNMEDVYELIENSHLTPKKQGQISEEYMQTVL

`CCC(Cl)C(Cl)C(Cl)CC(Cl)C(Cl)C(C)Cl` (stereo unspecified): the Potency result in test [1], in [2], in test [3], in [4], in test [5] and in test [6] was “inactive” each time. Besides, the Potency entry in test [7], in test [8], in test [9], in [10], in [11] and in [13] was “inactive” throughout. For the same compound, the compound was called inactive in test [12].

Turning to `Clc1ccc(C(Cn2ccnc2)OCc2ccc(Sc3ccccc3)cc2)c(Cl)c1` (stereo unspecified), the Potency entry in test [1], in test [2], in test [3], in [4], in [5] and in test [6] was “inactive” each time. Also, the Potency entry in test [7], in [9], in test [14], in test [10], in [15] and in test [11] was “inactive” each time. The Potency entry in test [16] and in test [13] was “inactive” throughout. Besides, in test [12], the call was inactive.

`CC(C)OC(=O)c1cc2c(OCC(O)CNC(C)(C)C)cccc2[nH]1` (stereo unspecified): the Potency entry in test [1], in [2], in test [3], in test [4], in test [6] and in test [7] was “inactive” in each case. The Potency result in [9], in test [14], in test [10], in test [17] and in test [13] was “inactive” in each case. Besides, the Potency in test [8] was 2.66 µM (active). Also, the outcome in [12] was inactive.

`C/C(=C(/OCCOc1ccc(Cl)cc1)c1ccc(Cl)cc1Cl)n1ccnc1`: the Potency result in test [1], in test [2], in [3], in test [4], in [5] and in test [6] was “inactive” throughout. Moreover, the Potency result in test [7], in test [9], in test [10] and in test [13] was “inactive” each time. Moreover, the Potency in [14] was 13.3 µM (active); in [15], 15 µM (active). Also, the compound was called inactive in test [12].

Take `CCN(C(=O)c1cc(C)cc(OC[C@H](C)Nc2ccncc2)c1)C(C)C`: the Potency result in [1], in [2], in test [3], in test [4], in test [5] and in [6] was “inactive” in each case. The Potency entry in test [7], in test [10], in test [15], in test [11] and in test [13] was “inactive” throughout. The result in [12] was inactive.

On to `OCCCCCCCCCCCCBr`, for which the Potency result in test [1], in [2], in test [3], in [4], in test [5] and in test [6] was “inactive” each time. Besides, the Potency entry in [7], in test [9], in test [10], in test [15], in test [11] and in test [13] was “inactive” in each case. Also, the Potency in test [14] is 55.3 µM (active). In addition, in test [12], the compound was called inactive.

For the compound `Cc1cccc(N(C)C(=S)Oc2ccc3c(c2)C2CCC3C2)c1` (stereo unspecified), the Potency result in test [1], in test [2], in test [3], in [4], in test [5] and in test [6] was “inactive” each time. The Potency result in test [7], in test [9], in test [14], in [10], in [15] and in test [11] was “inactive” in each case. Also, in [16], the Potency result is “inactive”. Further, the result in test [12] was inactive.

Consider `O=c1cc(-c2ccc(O)cc2)oc2cc(O)cc(O)c12`, for which the Potency result in test [1], in test [2], in test [4], in [7], in test [15] and in test [11] was “inactive” each time. In test [13], the Potency entry is “inactive”. Also, the Potency in test [3] is 8.75 µM (active) and 17.2 µM (active); in test [5], 61.9 µM (active) and 38.6 µM (active); in [6] it was 48.6 µM (active); in [8], “inactive and 30.6 µM (active)”. For the same compound, in test [12], the compound was called inactive.
